Screening data deposited in PubChem by National Center for Advancing Translational Sciences (NCATS).
BRCA1 expr act: increases BRCA1 expression; actives 1.1% (n = 380,000); Potency, µM (top dose mostly 46.1 µM), inactives show at the top dose activation, most hits filed as activators; MCF7-BRCA1-FFLuc reporter, luminescence, 48 h; response scale: scaled: vehicle 0%, 10 µM genistein 100%; also: potency is read from the fitted curve at half-maximal effect; nearly all actives have a fitted effect of over 80% in size
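First, MCF7-BRCA1-FFLuc cells (2000/well) attach for 2 h; next, compounds are pin-added and incubated 48 h at 37 °C; finally, luciferase reagent is added and luminescence read after 15 min.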
TCR act: T cell receptor activation; primary human leukocytes, anti-CD3, IL-2 HTRF, 48 h; Potency, µM (series often up to 9.22 µM), for the others: at the highest dose activation of IL-2 secretion, most hits filed as activators; 330,000 tested, under 10 active; also: % of control where 0% means no effect
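IL-2 produced over 48 hr by a-CD3 bead-stimulated primary human leukocytes exposed to compounds was detected with a homogeneous time-resolved FRET immunoassay, 665nm acceptor signal after 320nm excitation.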
PINK1 expr mod: modulators of PINK1 expression; PINK1 immunofluorescence, high-content cytometry, 24 h; Potency, µM (top dose mostly 76.6 µM), for the others: at the highest dose activation (PINK1 increase), hits mostly activators; actives 0.2% (n = 410,000); AID 624263; active = well fitted activation curve with a large enough effect; inconclusive = small, poorly fitted or top-dose-only effect; cell line not stated here; also: potency is read from the fitted curve at half-maximal effect; % of control where 0% means no effect; nearly all actives have a fitted effect of over 65% in size
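A stable cell line was treated with compounds at 5 concentrations for 24 hours, with CCCP as control. PINK1 levels and mitochondrial localization were measured by immunofluorescence with mitochondrial, cell and nuclear markers after fixation, read by laser-scanning cytometry.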
Akt phos inh: Akt phosphorylation inhibition; actives 0.32% (n = 360,000); activity change, % for hits at 50 µM; Neuro2A IGF-stimulated pAkt S473 HTRF, 20 min; stronger effect = lower value; in the data active = activity change below about -80%; inconclusive = mostly about -51% to -80%; also: % is scaled to controls: 0 for no effect and ±100 for the full control effect
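Neuro2A cells in DMEM with 0.5% FBS, overnight at 37 deg C, given compound at single 50 µM final, then IGF (6 nM final) for 20 min at 37 deg C. Lysed; phospho-Akt Ser473 by HTRF after 24 h, 665/615 ratio.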
* marks the source's active call; other numbers are inactive results; i = inactive; ? = inconclusive; · = not tested or not shown; [ ] = another dose, or the depositor's remark. Only some compounds are listed: those with a hit (about 1.5% of all), similar ones and a draw of the others. Unless noted, calls follow the shape of the dose curve; as a rule, active = well fitted curve in the direction sought with a large enough effect; inconclusive = small, poorly fitted or top-dose-only effect, or another doubt; inactive = no such curve, though single readings can be large; an effect the other way counts as inactive or inconclusive.

SMILES	BRCA1 expr act	TCR act	PINK1 expr mod	Akt phos inh
CN1CCN(S(=O)(=O)c2cccc(S(=O)(=O)c3ccc(Cl)c(Cl)c3)c2)CC1	-27%	1%	0%	-108%*
CCOc1ccc2nc(N3CCCC(C(=O)NCC4CCCO4)C3)sc2c1 (centres undefined)	10µM*	-6%	0%	i
O=C(NCCc1ccccc1)c1ccc(Br)o1	7.1µM*	-5%	0%	i
CCN(CC)S(=O)(=O)c1cccc(C(=O)NCCc2ccccc2)c1	6.3µM*	-6%	3%[38.3 µM]	·
COc1ccc(-c2cc(C(F)(F)F)c(C#N)c(SCC(=O)Nc3nc(C)co3)n2)cc1	-35%	·	8.9µM*	?
NC(=O)C1CCN(c2nc(-c3ccc4c(c3)OCCO4)cs2)CC1	18%	7%	0%	·
O=C(Nc1nnc(Cc2ccc(Cl)cc2)s1)c1cccs1	-33%	0%	0%	i
CCC1(C)Nc2ccccc2C(=O)N1O (centres undefined)	-53%	2%	-1%	i
Cc1ccccc1C(=O)O/N=C(\N)Cc1cccs1	8.9µM*	1%	3%	i
COc1ccc(CCNC(=O)C2CCN(S(=O)(=O)N3CCC4(CC3)OCCO4)CC2)cc1OC	-16%	1%	8%	i
COc1ccccc1C=NN=C(NN=Cc1ccccc1OC)NN=Cc1ccccc1OC	-72%	-1%	28µM*	i
CCCN1CCC(=O)N(CCSc2ccccc2)CC1	?	16%	3%	i
O=C(Nc1nnc(CC2=CCCCC2)s1)c1cccs1	6.3µM*	-112%	-3%	i
CCc1ccccc1NC(=O)c1ccc(-c2csc(C)n2)cc1	3.5µM*	5%	2%	i
COC(=O)c1c(-c2ccccc2)csc1NC(=O)c1ccco1	5µM*	-3%	·	i
COc1cccc(-c2cc3c(c(OC)c2)OCCN(Cc2ccccc2O)C3)n1	·	·	2%	·
Cc1occc1C(=O)Nc1cccc(-c2nc(CNC(=O)c3ccc(N4CCCCC4)cc3)c(C)o2)c1	·	·	1%	·
COc1ccc(CN2Cc3ccccc3OC(c3ccccc3OC)C2)cc1O (centres undefined)	·	·	6%	·
COC(=O)[C@@H]1C[C@H](NC(=O)c2cc(C(F)(F)F)ccc2Cl)CN1Cc1cccc(O)c1	·	·	1%	·
CC1CCN(S(=O)(=O)c2ccc3nc(Nc4cccc(F)c4)ccc3c2)CC1	·	·	16µM*	·
C=C(c1nc2ccccc2s1)C1Cc2cccc3c2N(CCC3)C1 (centres undefined)	-53%	·	?	·
CC(C)(CO)NC(=O)c1cnn(-c2nccc(-c3ccc4c(c3)OCO4)n2)c1C1CC1	·	·	0%	·
Cc1cc(C(=O)NCc2csc(-c3ccccc3)n2)no1	10µM*	12%	-1%	i
NC(=O)c1sc2nc(-c3ccco3)ccc2c1N	2.5µM*	8%	-5%	i
Cc1cc(C(=O)Nc2ccccc2-c2nc(CNC(=O)c3ccc(F)cc3F)c(C)o2)c(C)o1	·	·	1%	·
SMILES	BRCA1 expr act	TCR act	PINK1 expr mod	Akt phos inh
Nc1cccc(-c2nc3ccccc3[nH]2)c1	10µM*	4%[46.1 µM]	2%[38.3 µM]	i
Cc1ccc(NC(=O)NCc2ccccn2)cc1Cl	34%	-8%	-1%	i
O=C(NCc1nnc2n1CCN(Cc1cc3c(cc1Cl)OCO3)CC2)C1CCOC1 (centres undefined)	·	·	0%	·
N=C1/C(=C/c2ccc(OCc3ccccc3F)cc2)C(=O)N=C2SC(CC(=O)N3CCOCC3)=NN12	?	3%	0%	i
COc1ccc(-c2nc3cnc(N(C)C)nc3n(CCc3ccccc3)c2=O)cc1	·	·	2%	·
O=C(N[C@@H](Cc1ccccc1)C(=O)NC1CCCCC1)c1ccco1	14%	-2%	1%	i
Cc1ccc(N(C(=O)Nc2ccccc2)C2=NCC(C)S2)cc1 (centres undefined)	27%	4%	9%[38.3 µM]	i
Fc1ccc(-c2ccc(Nc3cccc(F)c3)nn2)cc1	?	8%	0%	i
Cc1ccc2cc3cc(C(=O)NC4CCCCC4)oc3nc2c1	4µM*	0%	13%	i
CCC1CN(CCC(=O)NC2CCOC(C)(C)C2)Cc2cc(OC)ccc2O1 (centres undefined)	·	·	-1%	·
CCCc1nc2c3ccccc3ccn2c1Cc1ccccc1	11µM*	·	?	i
COCCN1CCN(C(=O)c2cnn(-c3nccc(-c4cc5ccccc5o4)n3)c2C2CC2)CC1	·	·	0%	·
Cc1ccc(Nc2cc(C)c3c(O)cccc3n2)cc1C	5.6µM*	1%	5%	i
COc1cccc(-c2cc(C(=O)NCc3ccco3)no2)c1	7.9µM*	·	-15%[38.3 µM]	i
Cc1ccc2nc(-c3ccc(NC(=O)CN(c4ccccc4C)S(C)(=O)=O)cc3)sc2c1	-5%	6%	11%	-107%*
CSc1nnc(CNC(=O)c2cccc3ccccc23)n1-c1ccccc1C	·	·	3%	·
COc1cc(C)ccc1OCc1cc(C(=O)N2C[C@H]3CC[C@H]2C3)no1	17%	3%	-1%	i
CCc1noc(C)c1C(=O)N1CCOc2ccc(CN3CCCC(C(=O)c4cccnc4)C3)cc2C1 (centres undefined)	·	·	-1%	·
COC(=O)c1sc2nc(-c3ccco3)ccc2c1N	?	0%	9%	i
COc1ccc(C(=O)CSc2nccn2C)cc1	8.9µM*	0%	3%	i
CC(=O)Nc1ccc(S(=O)(=O)N=S(C)C)cc1	8%	-6%	1%	i
Cc1ccc(NC(=O)CCCc2ccccc2)nc1	11µM*	-3%	2%	i
Cc1c(C(=O)NCCCc2ccncc2)cnn1-c1ncc2c(n1)-c1ccccc1CC2	·	·	0%	·
CN(CCO)C(=O)c1cn(C2CCCN(Cc3cccc4ccccc34)C2)nn1 (centres undefined)	·	·	1%	·
c1cncc(OC2CCN(Cc3ccc4c(c3)CN(Cc3ccc5c(c3)OCO5)CCO4)CC2)c1	·	·	0%	·
SMILES	BRCA1 expr act	TCR act	PINK1 expr mod	Akt phos inh
CC(=O)Nc1ccc(S(=O)(=O)N2CCC(n3cnc4cc(F)ccc43)CC2)cc1	-7%	-2%	-1%	-106%*
COC(=O)C1C(=O)c2c([nH]c(C(=O)OC3CCCC3C)c2C)CC1C (centres undefined)	?	6%	1%	i
Cc1cc(C)c2nc(N3CCN(C(=O)c4ccco4)CC3)sc2c1	13µM*	1%	1%	i
O=C(Nc1ccc2c(c1)OCO2)c1ccc2c(c1)OCO2	-5%	4%[46.1 µM]	-1%	i
Cc1cc(C)nc(S[C@H]2C[C@@H](C(=O)N3CCN(c4ccccc4F)CC3)N(Cc3ccccc3C(F)(F)F)C2)n1	·	·	0%	·
CCN(CC)c1ccc(/C=C/c2c(C)cnc3ccccc23)cc1	-46%	·	1%	·
COc1ccc(C)cc1NC(=O)Nc1ccc(C(=O)N2CCCC2)cc1	7.9µM*	-3%	1%	i
COC(=O)c1cc(C(=O)OC)cc(N2C(=O)CN=C2Nc2nc(C)cc(C)n2)c1	3%	-2%	2%	-80%*
CC(=O)Nc1ccc2oc(-c3cc(F)c(F)cc3Cl)nc2c1	49%	2%	-1%	i
